According to PubChem BioAssay:
Activity calls are given as the source filed them.

How the values were obtained:
[1] = small molecules captured by biotinylated probe aFSTL3 – biochemical, small-molecule microarray, fluorescence 635/667, stem cell growth factor project, primary screen (AID 1064); conditions: higher = more signal;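 note: measures binding of the biotinylated anti-FSTL3 antibody to printed compounds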
[2] = binders from COS7 lysate, DM2A8 probe, primary screen, torsin A project, cell lysate, small-molecule microarray, fluorescence 635/667 (AID 1065); conditions: higher = more signal, COS7 lysate expressing mutant human TOR1A
[3] = small molecules captured by biotinylated probe aFGF2 – biochemical, small-molecule microarray, fluorescence 635/667, stem cell growth factor project, primary screen (AID 1067); conditions: higher = more signal;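 note: measures binding of biotinylated aFGF2 protein to printed compounds on slides; z-score merges feature fluorescence and signal-to-noise across triplicate slides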
[4] = small molecules captured by biotinylated probe aFGF10 – biochemical, small-molecule microarray, fluorescence 635/667, stem cell growth factor project, primary screen (AID 1071); conditions: higher = more signal;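 note: score merges 667 nm spot intensity and signal to noise from triplicate slides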
[5] = biological target: Neurogenic locus notch homolog protein 2 (Homo sapiens) (UniProt Q04721); test: small molecules binding Notch2 protein – biochemical, small-molecule microarray, 635 nm fluorescence, stem cell growth factors, primary screen (AID 1073); conditions: higher = more signal
[6] = biological target: Pro-neuregulin-1, membrane-bound isoform (Homo sapiens) (UniProt Q02297); test: small molecules binding neuregulin-1 protein – biochemical, small-molecule microarray, fluorescence 635/667, psychiatric disease protein project, primary screen (AID 1075); conditions: NRG1 binding, 635 nm fluorescence, higher = more signal;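 note: score combines 667 nm spot fluorescence with signal to noise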
[7] = system: Neuregulin-1 EGF-like domain; test: small molecules binding NRG1 EGF domain – biochemical, small-molecule microarray, 635 nm fluorescence, primary screen (AID 1081); conditions: higher = more signal;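 note: binding of the protein to compounds printed on small-molecule microarray slides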
[8] = FRG1 expression reporter modulators in myotubes – cell-based, C2C12 myotubes, firefly/Renilla luciferase, luminescence, FRG1 inhibition for FSHD, primary screen (AID 1084); conditions: FRG1 promoter luciferase, higher = more signal, called active from +8 up or from −8 down
[9] = small molecules captured by biotinylated probe aFST – biochemical, small-molecule microarray, fluorescence 635/667, stem cell growth factor project, primary screen (AID 1086); conditions: higher = more signal;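 note: score merges 667 nm fluorescence with signal-to-noise of each printed compound spot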
[10] = binders of probe aHhip on microarray, primary screen, stem cell growth factor project, biochemical, small-molecule microarray, fluorescence 635/667 (AID 1087); conditions: higher = more signal;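 note: score merges spot fluorescence at 667nm with spot signal to noise ratio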

Sequence of Neurogenic locus notch homolog protein 2 (Homo sapiens) (Q04721 whole entry, looked up, canonical isoform): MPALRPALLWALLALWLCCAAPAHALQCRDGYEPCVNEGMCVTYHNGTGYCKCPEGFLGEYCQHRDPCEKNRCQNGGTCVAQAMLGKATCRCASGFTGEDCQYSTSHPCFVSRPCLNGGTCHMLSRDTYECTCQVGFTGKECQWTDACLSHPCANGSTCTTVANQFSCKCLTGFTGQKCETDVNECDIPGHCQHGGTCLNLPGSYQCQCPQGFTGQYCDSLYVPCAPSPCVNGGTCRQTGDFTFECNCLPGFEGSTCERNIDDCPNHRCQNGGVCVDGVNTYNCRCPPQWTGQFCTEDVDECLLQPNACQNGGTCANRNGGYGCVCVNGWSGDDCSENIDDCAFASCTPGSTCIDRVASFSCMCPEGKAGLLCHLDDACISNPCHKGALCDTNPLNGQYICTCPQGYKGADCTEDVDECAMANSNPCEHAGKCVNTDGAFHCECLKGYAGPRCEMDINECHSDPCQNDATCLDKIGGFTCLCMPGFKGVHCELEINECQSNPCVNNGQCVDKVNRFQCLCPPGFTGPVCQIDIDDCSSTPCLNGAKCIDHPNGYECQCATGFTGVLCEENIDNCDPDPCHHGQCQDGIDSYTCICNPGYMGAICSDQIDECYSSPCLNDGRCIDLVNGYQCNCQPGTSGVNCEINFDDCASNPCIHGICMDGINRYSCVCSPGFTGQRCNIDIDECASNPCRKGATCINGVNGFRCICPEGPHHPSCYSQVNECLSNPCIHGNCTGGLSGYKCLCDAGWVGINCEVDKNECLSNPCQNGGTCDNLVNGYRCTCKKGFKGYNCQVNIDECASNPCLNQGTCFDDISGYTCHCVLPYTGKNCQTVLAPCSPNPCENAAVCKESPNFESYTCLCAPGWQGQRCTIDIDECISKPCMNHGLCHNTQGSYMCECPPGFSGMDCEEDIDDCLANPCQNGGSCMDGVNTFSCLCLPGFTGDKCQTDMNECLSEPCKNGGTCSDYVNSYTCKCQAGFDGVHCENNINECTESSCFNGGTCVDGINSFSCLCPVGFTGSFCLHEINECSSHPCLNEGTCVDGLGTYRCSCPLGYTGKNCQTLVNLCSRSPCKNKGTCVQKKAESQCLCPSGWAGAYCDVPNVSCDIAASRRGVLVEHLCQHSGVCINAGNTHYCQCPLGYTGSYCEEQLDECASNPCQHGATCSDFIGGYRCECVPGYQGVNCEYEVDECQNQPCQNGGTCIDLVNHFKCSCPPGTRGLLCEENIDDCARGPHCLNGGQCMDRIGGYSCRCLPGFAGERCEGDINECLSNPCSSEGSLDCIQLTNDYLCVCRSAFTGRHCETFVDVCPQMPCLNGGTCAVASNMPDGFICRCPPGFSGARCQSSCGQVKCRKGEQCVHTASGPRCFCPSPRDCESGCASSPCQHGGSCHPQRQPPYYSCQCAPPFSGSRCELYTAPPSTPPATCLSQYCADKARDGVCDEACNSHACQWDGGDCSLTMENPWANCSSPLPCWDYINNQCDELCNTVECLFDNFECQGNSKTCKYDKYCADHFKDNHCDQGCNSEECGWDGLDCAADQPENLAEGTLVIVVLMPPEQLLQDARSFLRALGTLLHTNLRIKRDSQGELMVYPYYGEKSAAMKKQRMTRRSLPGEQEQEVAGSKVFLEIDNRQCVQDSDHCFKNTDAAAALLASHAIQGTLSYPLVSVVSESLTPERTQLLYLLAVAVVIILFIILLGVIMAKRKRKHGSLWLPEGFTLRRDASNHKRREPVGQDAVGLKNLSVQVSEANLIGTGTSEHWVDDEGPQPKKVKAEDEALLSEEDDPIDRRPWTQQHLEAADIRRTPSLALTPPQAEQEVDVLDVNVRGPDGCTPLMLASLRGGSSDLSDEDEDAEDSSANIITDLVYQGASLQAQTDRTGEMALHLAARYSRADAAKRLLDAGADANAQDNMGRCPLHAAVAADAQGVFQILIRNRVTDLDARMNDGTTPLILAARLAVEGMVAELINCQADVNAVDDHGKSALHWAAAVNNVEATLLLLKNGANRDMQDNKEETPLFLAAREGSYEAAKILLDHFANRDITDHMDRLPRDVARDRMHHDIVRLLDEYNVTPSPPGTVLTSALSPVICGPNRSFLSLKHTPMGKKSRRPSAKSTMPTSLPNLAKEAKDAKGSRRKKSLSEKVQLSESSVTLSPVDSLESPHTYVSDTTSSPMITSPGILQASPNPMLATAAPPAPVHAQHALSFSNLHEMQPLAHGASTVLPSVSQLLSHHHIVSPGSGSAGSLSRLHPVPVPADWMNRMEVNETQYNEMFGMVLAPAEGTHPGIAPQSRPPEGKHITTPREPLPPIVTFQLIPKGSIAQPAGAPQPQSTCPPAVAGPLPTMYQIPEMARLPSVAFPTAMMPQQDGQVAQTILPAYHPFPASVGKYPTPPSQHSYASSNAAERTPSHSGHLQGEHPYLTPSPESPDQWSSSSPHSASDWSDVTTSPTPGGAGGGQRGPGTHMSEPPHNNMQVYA
Sequence of Pro-neuregulin-1, membrane-bound isoform (Homo sapiens) (Q02297 whole entry, looked up, the tested form may be a part, canonical isoform): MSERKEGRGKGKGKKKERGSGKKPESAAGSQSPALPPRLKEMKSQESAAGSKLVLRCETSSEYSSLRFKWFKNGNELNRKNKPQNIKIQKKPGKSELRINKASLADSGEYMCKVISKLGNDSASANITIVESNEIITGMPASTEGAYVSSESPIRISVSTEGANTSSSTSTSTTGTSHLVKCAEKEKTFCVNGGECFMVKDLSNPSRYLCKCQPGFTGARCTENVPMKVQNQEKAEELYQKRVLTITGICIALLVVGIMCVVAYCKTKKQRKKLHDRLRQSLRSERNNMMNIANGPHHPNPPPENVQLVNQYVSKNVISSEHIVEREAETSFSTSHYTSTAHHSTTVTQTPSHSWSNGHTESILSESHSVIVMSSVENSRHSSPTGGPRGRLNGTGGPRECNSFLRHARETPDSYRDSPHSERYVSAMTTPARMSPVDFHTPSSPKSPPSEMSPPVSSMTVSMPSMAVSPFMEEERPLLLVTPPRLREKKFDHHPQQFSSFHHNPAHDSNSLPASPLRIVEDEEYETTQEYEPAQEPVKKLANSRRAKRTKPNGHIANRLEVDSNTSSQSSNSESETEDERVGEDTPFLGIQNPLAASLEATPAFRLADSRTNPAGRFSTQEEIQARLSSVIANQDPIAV

[N-]=[N+]=NCc1ccccc1C[C@@]1(C(N)=O)N=C(c2ccc(OCCCO)cc2)O[C@@H]1c1ccccc1
composite z-score [1]: 0.218 | composite z-score [2]: -0.173 | composite z-score [3]: -0.0592 | composite z-score [4]: -0.257 | composite z-score [5]: 0.608 | composite z-score [6]: 2.15 | composite z-score [7]: 1.16 | z-score [8]: -1.67 (inactive) | composite z-score [9]: 0.249 | composite z-score [10]: 0.107

CCCCC(CC)C(O)C1C=CC2C(=O)N(c3ccccc3)C(=O)C2N1Nc1ccc(C#N)cc1 (stereo not given)
composite z-score [1]: 0.883 | composite z-score [2]: 0.468 | composite z-score [3]: 0.332 | composite z-score [4]: 1 | composite z-score [5]: 1.59 | composite z-score [6]: 0.893 | composite z-score [7]: 1.31 | z-score [8]: -0.257 (inactive) | composite z-score [9]: 1.66 | composite z-score [10]: -0.183

C=C(COC)/C(=C/C[C@H](OC(=O)c1ccncc1)c1ccc(CO)o1)c1cnc2ccccc2c1
composite z-score [1]: 0.138 | composite z-score [2]: 0.47 | composite z-score [3]: -0.124 | composite z-score [4]: 0.741 | composite z-score [5]: 1.21 | composite z-score [6]: 0.98 | composite z-score [7]: 1.14 | z-score [8]: 1.29 (inactive) | composite z-score [9]: -0.0236 | composite z-score [10]: -0.113

COC(=O)[C@@]1(Cc2ccc(F)cc2)[C@H]2c3cc(C(=O)N4CCCC4)n(CCc4c[nH]c5ccccc45)c3C[C@H]2CN1C(=O)c1ccccc1
composite z-score [1]: 0.484 | composite z-score [2]: 0.246 | composite z-score [3]: 0.0869 | composite z-score [4]: 0.439 | composite z-score [5]: 1.62 | composite z-score [6]: 2.06 | composite z-score [7]: 1.22 | z-score [8]: -2.21 (inactive) | composite z-score [9]: 1.05 | composite z-score [10]: 0.245

O=C1O[C@@H](c2ccccc2)[C@@H](c2ccccc2)N2[C@@H](c3ccc(O)cc3)[C@]3(C(=O)Nc4ccc(C#CCCO)cc43)[C@@H](C(=O)N3CCN(c4ncccn4)CC3)[C@H]12
composite z-score [1]: -1.14 | composite z-score [2]: -0.307 | composite z-score [3]: -0.265 | composite z-score [4]: 0.204 | composite z-score [5]: 0.973 | composite z-score [6]: 0.564 | composite z-score [7]: 1.35 | z-score [8]: -1.55 (inactive) | composite z-score [9]: -0.925 | composite z-score [10]: -1.27

NC(=O)NCC#Cc1ccc2c(c1)[C@]1(C(=O)N2)[C@H](c2ccccc2OCCO)N2[C@H](c3ccccc3)[C@H](c3ccccc3)OC(=O)[C@H]2[C@@H]1C(=O)O
composite z-score [1]: 0.129 | composite z-score [2]: 0.443 | composite z-score [3]: -0.0383 | composite z-score [4]: -0.0167 | composite z-score [5]: -0.243 | composite z-score [6]: 1.11 | composite z-score [7]: -0.0034 | z-score [8]: 0.233 (inactive) | composite z-score [9]: -0.362 | composite z-score [10]: -0.438

CN(C)c1ccc(C(O)C2C=CC3C(=O)NC(=O)C3N2Nc2ccccn2)cc1 (stereo not given)
composite z-score [1]: -0.142 | composite z-score [2]: 1.55 | composite z-score [3]: -0.0982 | composite z-score [4]: 0.68 | composite z-score [5]: 1.5 | composite z-score [6]: 1.15 | composite z-score [7]: 1.41 | z-score [8]: 2.15 (inactive) | composite z-score [9]: 0.995 | composite z-score [10]: -0.134

CC1=C2[C@@H](CCc3ccccc3)OB(O)C[C@@H]2[C@@H]2C(=O)N(C)C(=O)[C@@H]2C1
composite z-score [1]: -0.366 | composite z-score [2]: -0.19 | composite z-score [3]: -0.104 | composite z-score [4]: 0.496 | composite z-score [5]: 0.849 | composite z-score [6]: 1.09 | composite z-score [7]: -0.0884 | z-score [8]: 1.26 (inactive) | composite z-score [9]: 0.438 | composite z-score [10]: -0.171

O=C(NCc1ccc(F)cc1)[C@H]1C[C@H]2C(=O)NCC(=O)N2[C@H]1c1ccc(O)cc1
composite z-score [1]: 0.505 | composite z-score [2]: 0.6 | composite z-score [3]: -0.0224 | composite z-score [4]: -0.162 | composite z-score [5]: -0.336 | composite z-score [6]: 0.964 | composite z-score [7]: 1.3 | z-score [8]: -0.428 (inactive) | composite z-score [9]: 0.101 | composite z-score [10]: 0.12

CC[C@@H]1C=C(C(=O)O)[C@H](c2ccccc2)N1S(=O)(=O)c1ccc(C)cc1
composite z-score [1]: 0.262 | composite z-score [2]: 0.577 | composite z-score [3]: 0.0663 | composite z-score [4]: 0.829 | composite z-score [5]: 1.53 | composite z-score [6]: 1.19 | composite z-score [7]: 1.38 | z-score [8]: -1.24 (inactive) | composite z-score [9]: 0.635 | composite z-score [10]: -0.0296

C#Cc1cc2ccccc2oc1=O
composite z-score [1]: 0.985 | composite z-score [2]: -0.109 | composite z-score [3]: 0.153 | composite z-score [4]: -0.232 | composite z-score [5]: -1.81 | composite z-score [6]: 0.785 | composite z-score [7]: 1.29 | z-score [8]: 1.35 (inactive) | composite z-score [9]: -0.839 | composite z-score [10]: -0.14

COc1cccc(C)c1NC(=O)O[C@H]1[C@H](OC(=O)Nc2ccc3c(c2)OCO3)[C@@H](OC(=O)Nc2ccc3c(c2)OCO3)[C@@H](OC)O[C@@H]1CO
composite z-score [1]: -0.0021 | composite z-score [2]: 0.893 | composite z-score [3]: 0.121 | composite z-score [4]: 1.07 | composite z-score [5]: 1.65 | composite z-score [6]: -0.0548 | composite z-score [7]: 1.07 | z-score [8]: 6.28 (inactive) | composite z-score [9]: 1.17 | composite z-score [10]: 0.0243

COc1ccc([Si](C)(C)[C@@H]2[C@@H](CC(=O)N3CCC[C@H]3CO)O[C@]3(C(=O)N(Cc4cccc(N5C(=O)COc6ccccc65)c4)c4ccccc43)[C@H]2C)cc1
composite z-score [1]: -0.222 | composite z-score [2]: 0.203 | composite z-score [3]: -0.112 | composite z-score [4]: 0.428 | composite z-score [5]: -0.173 | composite z-score [6]: 1.35 | composite z-score [7]: 1.12 | z-score [8]: -0.234 (inactive) | composite z-score [9]: 0.824 | composite z-score [10]: 0.103

COC(=O)[C@@H]1N=C(c2ccc(OCCCO)cc2)O[C@@H]1c1ccccc1
composite z-score [1]: 0.497 | composite z-score [2]: -0.0336 | composite z-score [3]: -0.103 | composite z-score [4]: -0.789 | composite z-score [5]: -0.997 | composite z-score [6]: 0.403 | composite z-score [7]: 0.326 | z-score [8]: 7.16 (inactive) | composite z-score [9]: -0.456 | composite z-score [10]: 0.176

COCCOC(=O)N1C(=O)[C@@]2(c3cc(C#CC4(O)CCCCCC4)ccc31)[C@H](C(=O)N1CCc3cc(OC)c(OC)cc3C1)[C@H]1C(=O)O[C@H](c3ccccc3)[C@H](c3ccccc3)N1[C@@H]2c1ccc(OCCO)cc1
composite z-score [1]: -0.409 | composite z-score [2]: 0.502 | composite z-score [3]: 0.0088 | composite z-score [4]: 0.467 | composite z-score [5]: 1.24 | composite z-score [6]: 0.675 | composite z-score [7]: 1.18 | z-score [8]: 1 (inactive) | composite z-score [9]: 0.198 | composite z-score [10]: -0.0994

C=C(C(=O)CC[C@H](OC(=O)c1ccccc1-c1ccccc1C(=O)O)c1cccc(OCCO)c1)C(C)C
composite z-score [1]: -0.337 | composite z-score [2]: -0.062 | composite z-score [3]: -0.109 | composite z-score [4]: 0.211 | composite z-score [5]: -0.275 | composite z-score [6]: 0.262 | composite z-score [7]: 0.0799 | z-score [8]: -0.0752 (inactive) | composite z-score [9]: -0.224 | composite z-score [10]: -0.134
